# Screening results: PubChem, The Scripps Research Institute Molecular Screening Center
# Only a selection was taken, and hits are over-represented in it overall.
# TbREL1 inh: TbREL1 RNA ligase inhibitors, primary screen, biochemical, FRET fluorescence | actives 0.49% (n = 89,000) | TbREL1 RNA ligation | RNA-editing ligase 1, mitochondrial (Trypanosoma brucei brucei), P86926 | AID 1117264, 2014 | inhibition, % at 9.66 µM;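 active means inhibition above the mean inhibition across all screened compounds plus 3 SD, cut at about 11% in these data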;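 further: 0% = plate median of test wells and 100% = NSC42067 control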
# Target sequence (P86926 whole entry, looked up): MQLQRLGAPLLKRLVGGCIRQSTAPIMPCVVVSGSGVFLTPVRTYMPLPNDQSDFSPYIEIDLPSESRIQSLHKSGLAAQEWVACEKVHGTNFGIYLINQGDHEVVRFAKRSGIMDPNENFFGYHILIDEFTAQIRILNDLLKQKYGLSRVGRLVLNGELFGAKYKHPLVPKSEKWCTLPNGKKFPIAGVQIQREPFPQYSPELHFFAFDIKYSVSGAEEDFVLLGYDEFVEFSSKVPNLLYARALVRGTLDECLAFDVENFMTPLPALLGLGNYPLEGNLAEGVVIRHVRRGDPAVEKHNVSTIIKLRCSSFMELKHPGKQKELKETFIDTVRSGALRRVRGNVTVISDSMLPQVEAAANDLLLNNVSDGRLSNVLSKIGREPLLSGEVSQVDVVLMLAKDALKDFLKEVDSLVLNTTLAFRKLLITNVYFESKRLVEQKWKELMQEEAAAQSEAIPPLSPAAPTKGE
# TbREL1 conf: TbREL1 RNA ligase inhibitors, confirmation, biochemical, FRET fluorescence, triplicate; shares compounds with TbREL1 inh; TbREL1 RNA ligation; inhibition, % at 9.66 µM; actives 37% (n = 390); AID 1117282, 2014;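 active means mean inhibition across replicates above a set limit taken from the earlier primary screen, cut at about 11% in these data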;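 further: 0% = REL1 with substrate and DMSO and 100% = REL1 plus control inhibitor NSC42067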
# Active calls of the source: *.
SMILES,TbREL1 inh,others
NS(=O)(=O)c1ccc(NC(=O)CSc2nc3ccccc3c(=O)n2-c2ccc(Br)cc2)cc1,0.0,
COCCNCCOCCOc1ccc(Cl)c(C)c1,5.6,
Cc1cc(=O)[nH]c(SCC(=O)c2ccc(C)c(C)c2)n1,-1.6,
COc1ccc2[nH]c3c(c2c1)CCN[C@]31C(=O)N(C)c2ccc(Br)cc21,-1.4,
CC(=O)c1cnc(N(C)C)s1,-0.4,
O=S(=O)(c1ccc(F)cc1)N1CCC(c2nc3ccccc3o2)CC1,0.0,
CCCCCCC(=O)NC1CCCCN(Cc2ccccc2C)C1=O (centres undefined),-4.3,
CN(Cc1ccccc1)S(=O)(=O)c1cccc(C(=O)OCc2cccc(C(F)(F)F)c2)c1,1.2,
CC(C)CCNC(=O)CSc1nc2c(c(=O)[nH]1)CCC2,-3.0,
CC1CN(CC(O)COC(c2ccccc2)c2ccccc2)CC(C)O1 (centres undefined),4.8,
C=CCN=C1NC(c2ccccc2)C(C(=O)OC)=C(C)N1Cc1ccccc1C(F)(F)F (centres undefined),7.2,
Cc1ccc(C(=O)N[C@@H](C)CN2C3=NC[C@H](C(C)C)N3C[C@H]2Cc2ccc(O)cc2)cc1Br,8.0,
Cc1occc1C(=O)N/N=C/c1ccc[nH]1,-0.4,
CCOC(=O)Cc1nc(N2CCN(Cc3cccc4c3OCO4)CC2)c2c(C)c(C(=O)OCC)sc2n1,-1.0,
Cc1nc2ccc(C(=O)N3CCN(C(=O)C(Cl)Cl)CC3)cc2n1C1CCCC1,-2.3,
O=C1C(Cc2ccccc2)S/C(=N/N=C/c2ccco2)N1c1ccccc1 (centres undefined),-3.5,
Cc1cccc(C)c1NC(=O)[C@@H]1CC(=O)O[C@@H]1c1ccccc1,4.8,
Nc1cc2c([N+](=O)[O-])cccc2o1,-2.7,
O=C(Nc1ccc(F)cc1F)C1CCCN1S(=O)(=O)c1cccnc1 (centres undefined),-0.9,
O=C(Cn1cnc2c(OCc3ccccc3)ncnc21)NCCN1CCOCC1,0.2,
COC(=O)C1=C(C)N(Cc2cccc(C(F)(F)F)c2)C(=NCc2ccc(C(F)(F)F)cc2)NC1c1ccc(C(F)(F)F)cc1 (centres undefined),8.5,
COc1ccc(F)cc1-c1cc(C(C)=O)c2n(c1=O)CCC2,4.2,
O=C(CSc1nc2ccccc2c(=O)[nH]1)NC1CCCCC1,-2.3,
O=C(NCc1ccccc1)N1CCC(c2nc3ccc(Cl)cc3[nH]2)CC1,0.7,
O=C(c1ccccc1-c1nc(-c2ccccc2)no1)N1CCOCC1,-0.8,
SMILES,TbREL1 inh,others
NC(Cc1ccc(C(F)(F)F)cc1)c1csc(NC(=O)Nc2ccccc2Cl)n1 (centres undefined),5.0,
CCCOc1ccc(N)cc1N,12.0*,TbREL1 conf=5.7
COC(=O)[C@@]12CCCCC=C1N(CCc1ccc(Cl)cc1)C(=O)[C@H]2CC(=O)NCCc1ccccc1OC,1.5,
CC1CN(Cc2cc(=O)n3ccsc3n2)CC(C)O1 (centres undefined),1.4,
CN1CC(O)([C@H](Cc2ccccc2)NC(=O)OC(C)(C)C)OCC1C(=O)NCc1cccc2ccccc12 (some centres undefined),11.1*,TbREL1 conf=-3.2
COC(=O)C1=C(C)N(Cc2ccccc2C(F)(F)F)C(=NCc2ccc3c(c2)OCO3)NC1c1ccc(C(F)(F)F)cc1 (centres undefined),13.8*,TbREL1 conf=21.1*
c1ccc(-c2ccc(CNc3nc(-c4ccccn4)nnc3-c3ccccc3)cc2)cc1,3.8,
O=C(NC1CCCCC1)c1ccc([N+](=O)[O-])cc1,0.8,
Cc1nc(N2CCN(C(=O)COc3ccccc3C)CC2)c2c3c(sc2n1)CCCC3,7.9,
COc1ccccc1CN[C@@H]1CC[C@@]23CCCN2C(=O)CCC[C@H]3C1,2.4,
CC(C)Nc1nc(NCCOc2ccccc2Cl)c2sc(-c3ccccc3)cc2n1,13.1*,TbREL1 conf=15.8*
Nc1nnc(SCCN2C(=O)c3ccccc3C2=O)s1,11.4*,TbREL1 conf=3.1
COc1cc(C=NN2CCN(C(c3ccccc3)c3ccccc3)CC2)cc(OC)c1OC(C)=O,5.0,
Cc1ccc(C)c(NC(=O)CN(C)C(=O)c2ccc(Cl)nc2)c1,11.1*,
CC1=CC(=O)C(C(C)C)=C/C1=N\OS(=O)(=O)c1ccccc1,-0.8,
O=C(c1cc2cc(Cl)ccc2o1)N1CCCC1,1.9,
CCN(CC)S(=O)(=O)c1ccc(C(C)NCC(=O)Nc2ccccc2C(=O)NC2CC2)cc1 (centres undefined),1.5,
CC(c1ccccc1)n1cc(C(=O)NCCCN2CCCC2)nn1 (centres undefined),0.0,
O=C(CCc1nc(-c2ccccc2F)no1)NCCc1cccc(F)c1,-0.2,
CCOC(=O)c1ccc(NC(=O)CSc2nnc(-c3cc(-c4ccccc4)n[nH]3)n2N)cc1,7.6,
CC(NCC(=O)Nc1ccccc1C(=O)NC1CC1)c1ccc(S(N)(=O)=O)cc1 (centres undefined),16.6*,TbREL1 conf=6.1
C[C@H](NC(N)=O)C(=O)OCC(=O)Nc1ccc(OC(F)F)cc1,11.6*,TbREL1 conf=-1.1
Nn1c(SCC(=O)Nc2nccs2)nnc1-c1cc(-c2ccccc2)n[nH]1,-1.4,
O=C(Nc1ccc2c(c1)OCO2)OC1CC2CC1[C@H]1CCCCN1[C@H]2Cc1ccccc1 (some centres undefined),3.1,
O=C(c1cc([N+](=O)[O-])cc([N+](=O)[O-])c1)N1CCN(Cc2ccc3c(c2)OCO3)CC1,-1.7,
SMILES,TbREL1 inh,others
CC(=O)/C(N=Nc1ccc(C(=O)O)cc1[N+](=O)[O-])=C(\C)O,12.3*,TbREL1 conf=7.9
C[C@@H]1CN([C@@H](C)COC(=O)C(C)(C)C)C(=O)c2cc(NC(=O)Nc3ccccc3)ccc2O[C@@H](C)CCCCO[C@H]1CN(C)S(=O)(=O)c1ccc(F)cc1,6.1,
C#CCOCCOCCOCCNc1nc(N2CCN(C(=O)[C@H]([C@@H](C)CC)n3cc(CCCCN)nn3)CC2)nc(N2CCN(C(=O)[C@H]([C@@H](C)CC)n3cc(CCCN=C(N)N)nn3)CC2)n1,10.5,
COc1ccc(NC(=O)N2CCC(N(C)CCC(C)C)CC2)cc1OC,-0.1,
COc1cccc(CNC(=O)C2CCC(CNS(=O)(=O)c3cccc4cccnc34)CC2)c1OC (centres undefined),-3.0,
COc1ccc(CCNC(=O)C2CCCN(Cc3nc(-c4ccccc4C)oc3C)C2)cc1OC (centres undefined),-0.6,
Cc1cc(C)cc(NC(=O)OC2CC3CC2[C@H]2CCCCN2[C@H]3C)c1 (some centres undefined),-2.4,
C[C@H]1[C@H](N)CC[C@@]23CCCN2C(=O)CCC[C@@H]13,10.9,
O=C1N/C(=N/N=C/c2ccco2)SC1Cc1ccccc1 (centres undefined),11.3*,TbREL1 conf=4.0
COc1ccc(-n2c(SCC(=O)NNC(=S)Nc3ccccc3)nc3ccccc3c2=O)cc1,-4.6,
CN(C)CCCN(C(=O)c1ccc(S(=O)(=O)N(C)C2CCCCC2)cc1)c1nc2ccc(F)cc2s1,11.4*,TbREL1 conf=11.0
COC(=O)[C@]12C[C@H](CC(=O)N3CCN(C(=O)C4CC4)CC3)C(=O)N(Cc3cccc4ccccc34)C1=C[C@H](C(C)C)O[C@@H]2C1CC1,4.6,
C/C(=N\Nc1ccc(Cl)c(C(=O)O)c1)c1cccc([N+](=O)[O-])c1,2.1,
COC(=O)c1cccc(-c2ccc(C(c3c(C)[nH][nH]c3=O)c3c(C)[nH][nH]c3=O)o2)c1,14.5*,TbREL1 conf=8.6
O=Cc1cn(-c2ccccc2)nc1-c1cc2ccccc2oc1=O,6.1,
